Bioassay records (PubChem)
This is a sample that favours compounds with a hit; in the whole collection about 10% have one here.
PNC inhibitor: blocks assembly of the perinucleolar compartment | PC3M PTB-GFP, PNC prevalence imaging, 16 h; stronger effect = lower value | activity change (PNC), negative = inhibition, % at 10 µM | actives 3.1% (n = 140,000);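 active = readout at or below -70, meaning at least 70% loss of cells showing the perinucleolar compartment, a nuclear body marking cancer cells; inconclusive = readout between -30 and a set limit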
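Read-out is percentage of cells bearing a perinucleolar compartment, from automated 20x imaging of fixed, Hoechst-stained PC3M PTB-GFP cells. Cells were seeded 4 h, then exposed 16 h to compound (23 nl of library stock) in duplicate plates.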
HPGD block: inhibitors of human 15-hydroxyprostaglandin dehydrogenase (HPGD); P15428; purified HPGD, NADH fluorescence kinetic, PGE2 substrate; Potency, µM, hits mostly inhibitors; actives 4.3% (n = 150,000); AID 894
Target sequence (P15428 whole entry, looked up): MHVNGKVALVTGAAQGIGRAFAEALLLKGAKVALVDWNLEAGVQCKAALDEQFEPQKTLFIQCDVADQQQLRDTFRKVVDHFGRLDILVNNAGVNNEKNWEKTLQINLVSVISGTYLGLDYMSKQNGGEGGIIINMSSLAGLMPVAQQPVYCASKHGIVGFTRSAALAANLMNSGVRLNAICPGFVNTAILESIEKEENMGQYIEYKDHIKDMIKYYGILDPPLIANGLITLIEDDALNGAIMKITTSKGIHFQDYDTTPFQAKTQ
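NADH formation kinetics: reaction with 30 uM PGE2 and 1 mM NAD+ (final), 20 nM enzyme, Tris-HCl pH 8 with Tween 20, after 15 min compound preincubation at room temperature. Fluorescence change, last versus first of five reads.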
LMNA splice mod: changes lamin A minigene splicing in HeLa cells. Potency, µM (doses to about 46.1 µM), usual class: inhibitors. HeLa LMNA splicing GFP/RFP minigene ratio, 48 h. actives 0.01% (n = 200,000). AID 1487; active = well fitted inhibition curve with a large enough effect in the signal ratio, with a control signal flat, not every such curve was filed as active; inconclusive = small, poorly fitted or top-dose-only effect, or effect the other way, or a change in a side signal; the % refers to the signal ratio
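S3 HeLa cells stably expressing lamin A-EGFP splicing minigene plus DsRed2, 600 cells/well, 48 h compound exposure at 37C. Laser-scanning cytometry; analysed as GFP (500-530 nm)/RFP (575-640 nm) total intensity ratio; 0.5% DMSO vehicle.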
ALDH1A1 block: inhibitors of human aldehyde dehydrogenase 1A1. Potency, µM (series often up to 75.3 µM), hits mostly inhibitors. AID 1030. Purified ALDH1A1, NADH fluorescence, propionaldehyde substrate. actives 7.3% (n = 220,000)
12-hLO inh: 12-hLO (ALOX12) enzyme inhibition | purified 12-hLO, xylenol orange hydroperoxide absorbance | Potency, µM (doses to about 57.1 µM), most hits filed as inhibitors | actives 0.12% (n = 150,000) | P18054 | AID 1452; active = well fitted inhibition curve with a large enough effect; inconclusive = small, poorly fitted or top-dose-only effect; note: nearly all actives have a fitted effect of over 55% in size
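Lipoxygenase turnover measured by absorbance at 573 and 405 nm after Fe-XO development. Human 12hLO 150 nM, arachidonate 40 uM, pH 7.0 Hepes buffer with detergent; 15 min compound preincubation, 30 min reaction.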
HPGD inh cf: confirmation of human HPGD inhibitors | shares compounds with HPGD block | recombinant HPGD, NADH fluorescence, PGE2 substrate | Potency, µM (series often up to 57.1 µM), usual class: inhibitors | actives 90% (n = 90); calls by dose curve
Hits are given with their value; n = inactive; u = inconclusive; x = no result shown. Unless noted, calls come from the whole dose curve; as a rule, active = well fitted inhibition curve with a large enough effect (not every such curve was filed as active); inconclusive = small, poorly fitted or top-dose-only effect, or another doubt; inactive = no such curve, though single readings can be large or run the other way.

SMILES | PNC inhibitor | HPGD block | LMNA splice mod | ALDH1A1 block | 12-hLO inh | HPGD inh cf
O=c1c2ccccc2sn1-c1cc(S(=O)(=O)N2CCOCC2)ccc1N1CCCC1 | -108 | 0.22µM | n | 0.022µM | 0.5µM | 2.5µM
O=C(CCc1ccc(Oc2cc([N+](=O)[O-])cc([N+](=O)[O-])c2)cc1)N1CCCCCC1 | n | 0.89µM | u | 13µM | n | 0.4µM
CCOC(=O)c1sc(NC(=O)CSc2n[nH]c(-c3ccccc3)n2)c(C#N)c1C | n | 1µM | n | 2.8µM | n | 1.1µM
Fc1ccc(N2CCN(Cc3cccn3-c3nnc(N4CCN(C5CCCCC5)CC4)s3)CC2)cc1 | x | x | n | x | x | x
Cc1cc(C)c(C#N)c(SCC(=O)c2ccc(Cl)cc2Cl)n1 | u | n | u | n | n | x
CCC(=O)NC(=S)Nc1cccc(NC(=O)c2ccccc2Cl)c1 | n | n | n | u | n | x
Cc1ccc(-c2n[nH]c(=S)n2/N=C/c2c(C)nn(-c3ccccc3)c2C)cc1 | n | 1.1µM | n | n | n | 0.5µM
COc1cccc(CC(=O)NCc2ccc3c(c2)CCN3C(C)=O)c1 | x | x | n | x | x | x
O=c1[nH]c2ccc(S(=O)(=O)Nc3ccc(-c4nnc5n4CCCCC5)cc3)cc2o1 | u | 0.2µM | n | n | n | 0.13µM
CCOc1ccc(C(=O)NCC(c2ccc3c(c2)OCO3)N2CCN(c3ccccc3F)CC2)cc1 (stereo not drawn) | x | x | n | x | x | x
CN(C)C(=O)c1ccc(-c2nc(NCc3ccccc3)c3ccccc3n2)cc1 | x | u | u | n | n | 14µM
Cc1cc(-c2nnc3n2CCCCC3)c(C)n1-c1ccccc1 | u | 0.16µM | n | u | n | 0.089µM
COc1ccc(S(=O)(=O)N(C)c2ccc(C(=O)N3CCC(C(N)=O)CC3)cc2)cc1 | n | n | n | n | n | n
COc1ccc(NS(=O)(=O)c2ccc(-n3nnc4ccccc43)c([N+](=O)[O-])c2)cc1 | n | n | u | u | n | x
c1csc(CNc2ncncc2-c2ccoc2)c1 | x | x | n | u | x | x
CN(C)C(=O)c1ccc(-c2nc(N(C)C)c3ccccc3n2)cc1 | x | 0.32µM | n | u | n | 2.5µM
Cc1scc(-c2n[nH]c(=S)n2Cc2ccccc2)c1C | n | u | n | n | n | x
O=C1c2ccccc2C(=O)N1Cc1ccc2c(c1)OCO2 | n | n | n | n | n | x
Cc1ccc2sc(N(CCCN(C)C)C(=O)c3nc4ccccc4s3)nc2c1C | x | x | n | n | x | x
O=C(c1ccc(N2C(=O)C3CC=C(Cl)CC3C2=O)cc1)N1CCCCC1 (stereo not drawn) | n | 0.5µM | n | 18µM | n | 0.25µM
O=c1[nH]c(SCc2ccccc2Cl)nc2c1CCC2 | -101 | 1µM | n | n | n | 2.2µM
O=C(c1ccc2c(=O)n(Cc3ccc4c(c3)OCO4)c(=S)[nH]c2c1)N1CCCCC1 | u | 0.4µM | n | n | n | u
CC(C)(C)NS(=O)(=O)c1ccc(Oc2ncc(C(F)(F)F)cc2Cl)cc1 | n | n | u | n | n | x
COCCNC(=O)c1nc2c(nnn2Cc2cc(C)ccc2C)c(=O)[nH]1 | u | 0.2µM | n | u | n | 0.71µM
Cc1cccc(NC(=S)NCc2cccs2)c1 | x | x | n | n | x | x
SMILES | PNC inhibitor | HPGD block | LMNA splice mod | ALDH1A1 block | 12-hLO inh | HPGD inh cf
O=C1c2sc3nc4c(c(=O)n3c2C(=O)N1c1ccccc1)CCC4 | u | x | n | u | n | x
Cc1ccc(C)c(Cn2nnc3c(=O)[nH]c(C(=O)NCC4CCCO4)nc32)c1 (stereo not drawn) | n | 1.3µM | n | n | n | 0.4µM
CC1CCCN(C(=O)c2ccc(COc3ccccc3Br)cc2)C1 (stereo not drawn) | n | 0.089µM | u | 25µM | n | 0.13µM
O=C(Nc1sc2c(c1C(=O)O)CCCC2)c1cccs1 | n | 25µM | u | n | n | x
COc1ccc2cc(C(=O)N3CCCCCC3)sc(=O)c2c1OC | n | 0.13µM | n | 8.9µM | n | 0.25µM
O=C(c1ccc(N2C(=O)C3CCCCC3C2=O)cc1)N1CCCCC1 (stereo not drawn) | n | 1µM | n | u | n | 0.56µM
COc1ccc2[nH]c3ccccc3c2c1 | n | u | n | u | n | x
